Test [1] concerns T1, PFTK1.
T1 construct: gene CDK14
The note with it: concentration: 1 μM, replicates: in singlicate, n = 1.

Test [2] has as its system PHKG1. Conditions: concentration: 1 μM, replicates: in singlicate, n = 1.
In test [3] the test system is PHKG2. Conditions: concentration: 1 μM, replicates: in singlicate, n = 1.
The subject of test [4] is PIK3C2B. Conditions: concentration: 1 μM, replicates: in singlicate; n = 1.
In test [5] the test system is PIK3C2G. Conditions: concentration: 1 μM, replicates: in singlicate, n = 1.
Test [6] has as its system PIK3CA. The note with it: concentration: 1 μM, replicates: in singlicate, n = 1.
Test [7] deals with PIK3CB. Conditions: concentration: 1 μM, replicates: in singlicate, n = 1.
The test system of test [8] is PIK3CD. Conditions: concentration: 1 μM, replicates: in singlicate; n = 1.
Test [9] concerns PIK3CG. Conditions: concentration: 1 μM, replicates: in singlicate, n = 1.
Test [10] has as its system T2, PIK4CB.
T2 construct: gene PI4KB
The note with it: concentration: 1 μM, replicates: in singlicate, n = 1.

Several values for one entry are separate records, joined by “and”; a condition that tells them apart may be missing. Equal entries are not always repeated. Where two headings read alike, the source gives them in different places.
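Also: KINOMEscan kinase panel screen.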

On to `COc1ccc(S(=O)(=O)NC2CCN(c3cc(C)nc(Nc4cccc(C#N)c4)n3)CC2)cc1.O=C(O)C(F)(F)F` [GSK1653539], for which the “%Inh” value in test [1] was determined as 11%; in test [2], 0%; in [3] it was 9%; in test [4], 12%; in [5] it was 0%; in test [6] it was 6%. In addition, the “%Inh” value in [7] came to 100%; in test [8], 0%; in test [9], 33%; in [10], 0%.

For `C[C@@H](Oc1cc(-n2cnc3ccc(NC(=O)NC(C)(C)C)cc32)sc1C(N)=O)c1ccccc1Cl` [GSK346294], the “%Inh” value in [1] is 24%; in [2], 0%; in [3], 13%; in [4], 0%; in test [5] it was 0%; in test [6] it was 3%. Moreover, the “%Inh” value in test [7] was determined as 5%; in test [8], 0%; in test [9], 6%; in test [10], 0%.

Take `COc1ccc(Nc2ncc(C#N)c(Nc3ccccc3C(N)=O)n2)cc1N1CCN(C)CC1.Cl` [GSK1558669]: the “%Inh” value in test [1] was 99.4%; in [2], 89%; in [3], 85%; in [4] it was 0%; in test [5], 0%; in test [6], 0%. The “%Inh” value is 0% in test [7], 0% in test [8], 0% in test [9] and 15% in test [10].

`[2H]C([2H])(c1cccc(C(F)(F)F)c1C)n1ccn2c(=O)nc(N3CCOCC3)cc12` [GSK2336394]: the “%Inh” value in [1] was found to be 12%; in test [2], 0%; in [3] it was 0%; in test [4], 0%; in test [5], 0%; in test [6] it was 0%. The “%Inh” value in test [7] came to 97.5%; in [8], 38%; in test [9] it was 0%; in test [10] it was 0%.

As to `Cc1cccc(Cn2ccn3c(=O)cc(N4CCOCC4)nc23)c1` [GSK2297542], the “%Inh” value in [1] is 15%; in test [2], 1%; in [3], 8%; in [4], 4%; in test [5] it was 0%; in test [6], 12%. For the same compound, the “%Inh” value is reported as 100% in [7], 52% in [8], 10% in test [9] and 0% in test [10].

In the case of `O=c1cc(N2CCOCC2)nc2n(Cc3cccc4ccccc34)ccn12` [GSK2333389], the “%Inh” value in [1] was 0%; in test [2], 2%; in test [3] it was 0%; in test [4], 0%; in [5], 0%; in [6] it was 0%. Moreover, the “%Inh” value amounted to 99.7% in test [7], 89% in test [8], 3% in test [9] and 6% in test [10].

As to `Cc1nnc(-c2ccc3occ(-c4ccc(C(C)O)cc4)c3c2)o1` (centres unmarked), the “%Inh” value in test [1] came to 1%; in test [2], 9%; in test [3] it was 16%; in [4], 18%; in test [5], 23%; in [6] it was 9%. Besides, the “%Inh” value worked out at 18% in test [7], 0% in test [8], 25% in test [9] and 0% in test [10].

Consider `COc1ccc(CNC(=O)NC2CCN(c3ccnc(Nc4ccc(OC)cc4)n3)C2)cc1` (centres unmarked) [GSK1379727], for which the “%Inh” value in test [1] stood at 9%; in test [2], 0%; in test [3], 0%; in test [4], 0%; in test [5], 0%; in test [6], 0%. The “%Inh” value was 0% in test [7], 26% in test [8], 0% in test [9] and 2% in test [10].

Take `O=C1NC(=O)C(N2CCc3ccccc32)=C1c1cccc(Cl)c1` [SB-408010]: the “%Inh” value in [1] amounted to 5%; in test [2], 0%; in [3] it was 0%; in test [4], 0%; in test [5], 0%; in [6], 0%. Moreover, the “%Inh” value in [7] was determined as 33%; in test [8] it was 9%; in test [9] it was 0%; in test [10] it was 5%.

For the compound `COC(=O)Nc1nc2cc(Oc3ccc(NC(=O)Nc4cc(F)ccc4F)cc3)ccc2[nH]1.Cl` [GW701424], the “%Inh” value in [1] is 19%; in [2], 0%; in [3] it was 0%; in test [4], 0%; in test [5], 0%; in [6], 0%. Also, the “%Inh” value in test [7], in test [8], in [9] and in [10] was 0% each time.

For the compound `CN(C1=C(c2ccccc2)C(=O)NC1=O)c1ccccc1` [SB-334860], the “%Inh” value in [1] is listed as 21%; in test [2], 0%; in test [3], 0%; in test [4], 0%; in test [5] it was 3%; in test [6] it was 0%. Further, the “%Inh” value in [7] was found to be 25%; in [8] it was 7%; in test [9] it was 10%; in test [10], 13%.

Regarding `CN1c2ccc(CNc3ccc(F)cc3)cc2-c2c(cnn2C)S1(=O)=O`, the “%Inh” value was 0% in test [1]; 0% in test [2]; 0% in test [3]; 19% in [4]; 41% in [5]; 0% in [6]. The “%Inh” value in [7], in test [8], in test [9] and in test [10] was 0% each time.

On to `O=C(NOCC1CC1)c1ccc(F)c(F)c1Nc1ccc(I)cc1Cl`, for which the “%Inh” value is 0% in [1]; 0% in [2]; 0% in test [3]; 0% in test [4]; 0% in test [5]; 15% in test [6]. In addition, the “%Inh” value was 0% in test [7], 0% in test [8], 0% in test [9] and 100% in test [10].

As for `CC(=O)Nc1ccc(COc2ccc(Nc3ccnc4cc(-c5ccccn5)ccc34)cc2)cc1.Cl` [GW440148], the “%Inh” value in test [1] is 25%; in [2], 0%; in [3], 0%; in [4], 0%; in test [5], 0%; in [6], 2%. Besides, the “%Inh” value is on record as 100% in test [7], 7% in test [8], 14% in test [9] and 16% in test [10].

Take `COc1ccc(Nc2nccc(N3CCC(NC(=O)Nc4cccc(C(C)=O)c4)C3)n2)cc1` (centres unmarked) [GSK1379731]: the “%Inh” value is listed as 3% in test [1]; 0% in [2]; 0% in [3]; 0% in [4]; 0% in test [5]; 0% in [6]. For the same compound, the “%Inh” value in test [7], in test [8], in test [9] and in [10] was 0% throughout.

Regarding `Cc1nnc(-c2ccc(C)c(-c3ccc(C(=O)Nc4ccc(NS(C)(=O)=O)cc4)cc3)c2)o1` [GW702865], the “%Inh” value in [1] is recorded as 14%; in test [2], 2%; in [3], 0%; in [4] it was 0%; in test [5] it was 0%; in [6], 0%. In addition, the “%Inh” value turned out to be 0% in [7], 10% in test [8], 0% in test [9] and 0% in [10].

For `NCCNS(=O)(=O)c1ccc(-c2ccnc3[nH]ccc23)cc1` [GSK977617], the “%Inh” value in test [1] (1 µM) was 16% and 27%; in [2] (1 µM), 45% and 25%; in test [3] (1 µM) it was 75% and 60%; in test [4], 0%; in test [5] (1 µM), 32% and 12%; in test [6] (1 µM), 0% and 3%. In addition, the “%Inh” value in test [7] (1 µM) is 43% and 15%; in test [8], 0%; in test [9] (1 µM), 80% and 68%; in test [10] (1 µM), 64% and 26%.

The values are drawn from paper PMC5540273 (PLoS ONE, 2017).
